Shown are actives, neighbours in structure and some others; about 8% of the full set was active somewhere.
SW480 rerep – DNA re-replication induction in SW480 cells. SW480 DNA re-replication, Hoechst DNA content imaging, 48 h. Potency, µM (doses to about 46.1 µM), for the others: top-dose re-replication activation, actives largely listed as activators. hit rate 1.8% among 340,000. AID 624297; further: % of control where 0% means no effect; nearly all actives have a fitted effect of over 55% in size
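Treated cells incubate 48 hr (37 C, 5% CO2), are stained 40 min with Hoechst, and nuclear fluorescence is enumerated; a rise in nuclei with high DNA signal marks re-replication.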
KB-3-1 tox – kills parental KB-3-1 adenocarcinoma cells; KB-3-1 viability, CellTiter-Glo ATP luminescence, 72 h; Potency, µM (titrated, usually from 46.1 µM), most hits filed as cytotoxic; hit rate 1.4% among 400,000; further: on the % scale 0 is the no-effect control and ±100 the full control effect; nearly all actives have a fitted effect of over 60% in size
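Luminescent ATP read-out (CellTiter-Glo) measures survival of drug-naive KB-3-1 cells after 72 h compound exposure at 37 °C. Titration series was screened from lowest to highest concentration, with DMSO vehicle plates as background controls.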
HT1080-NT tox – kills 2HG-producing HT-1080-NT fibrosarcoma cells. HT-1080-NT fibrosarcoma viability, CellTiter-Glo ATP luminescence, 48 h. Potency, µM (series often up to 46.1 µM), for the others: at the highest dose activity, negative = less viability, actives largely listed as cytotoxic. hit rate 1.6% among 360,000;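 further: NT is the 2HG producing partner of a matched IDH1 knockdown line; 0% = DMSO-treated cells and -100% = media-only wells without cells; nearly all actives have a fitted effect of over 55% in size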
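Compounds were tested in concentration-response format on HT-1080-NT cells for 48 hours at 37 degrees C. Cell viability came from CellTiter-Glo luminescence; curves were classified by r2, response magnitude and activity.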
KB-V1 cytotox – KB-V1 MDR subline cytotoxicity | hit rate 3.4% among 400,000 | Potency, µM (titrated, usually from 46.1 µM), hits mostly cytotoxic | KB-V1 MDR cells viability, CellTiter-Glo, 72 h; further: on the % scale 0 is the no-effect control and ±100 the full control effect; nearly all actives have a fitted effect of over 60% in size
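Cells of the MDR subline KB-V1 are plated, dosed with compound at multiple concentrations, and incubated 72 h at 37 degrees C; CellTiter-Glo is then added and luminescence read after 10 min.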
HT1080 IDH1KD tx – kills HT-1080 cells with IDH1 knockdown; AID 686971; Potency, µM (doses to about 46.1 µM), for inactives: top-dose activity, negative = toxicity, most hits filed as cytotoxic; HT-1080 IDH1 knockdown viability, ATP luminescence, 48 h; hit rate 2% among 360,000;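 further: 0% = DMSO wells and -100% = cell-free medium wells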
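HT-1080-IDH1KD cells (IDH1 knocked down), 750/well in RPMI with 5% FBS, treated with compound 48 h at 37 degrees C. Viability by CellTiter-Glo luminescence, normalised to DMSO and no-cell wells; concentration-response curves classed.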
MCF10A rereplic – inducers of DNA re-replication in MCF 10A breast cells. hit rate 2.9% among 350,000. AID 624296. MCF 10A DNA re-replication, Hoechst nuclear intensity, 48 h. Potency, µM (series often up to 46.1 µM), inactives show at the top dose activity, positive = re-replication, actives largely listed as activators; further: % of control where 0% means no effect; nearly all actives have a fitted effect of over 50% in size
Active calls of the source: *; i = inactive; ? = inconclusive; . = no result given; [ ] = remark or other dose. The call rests on the fitted dose curve; in most records, active means well fitted curve in the direction sought with a large enough effect; inconclusive means small, poorly fitted or top-dose-only effect, or another doubt; inactive means no such curve, though single readings can be large; an effect the other way counts as inactive or inconclusive. Potency means the concentration at half of the fitted maximal effect.

SMILES	SW480 rerep	KB-3-1 tox	HT1080-NT tox	KB-V1 cytotox	HT1080 IDH1KD tx	MCF10A rereplic
COc1ccc(C2=NN(c3nc(-c4ccc(CNC(C)=O)cc4)cs3)C(c3ccco3)C2)cc1 (stereo not given)	?	i	-4.5%	i	-2.8%	2.59µM*
CC1=C(C(=O)OCc2ccccc2)C(/C=C/c2ccccc2)NC(=S)N1 (stereo not given)	9.9%	i	-24.4%	?	?	23.1µM*
Cc1ccc(-c2cnc3cc(C)nn3c2)cc1	-3.5%	i	1.6%	?	9.6%	2.4%
Cc1ccc(NC(=O)c2cc(-n3cnnc3)ccc2Cl)cc1	-1.7%	i	5.6%	i	11.4%	27.5%
CCOC(=O)c1c(C)c(C(=O)N2CCN(c3cccc(Cl)c3)CC2)c(C)n1C	27.3%	i	15.1%	10.3µM*	5.3%	18.6%
CN1CCN(c2ccc(CNS(=O)(=O)c3ccccc3)cc2)CC1	?	?	11.3%	i	7.0%	?
CCCCc1nn2c(=O)cc(COC(=O)COc3ccc(C)cc3)nc2s1	.	i	.	i	.	.
C#CCSc1nnc(C)c(C)n1	-2.6%	i	8.8%	i	-0.4%	-7.2%
Oc1c(C(c2ccc(Cl)cc2)N2CCCC2)sc2nc(-c3ccco3)nn12 (stereo not given)	.	i	.	i	.	.
CCN(CC)CCOc1ncnc2c1oc1ccccc12	-15.4%	i	-5.5%	i	-2.2%	?
CC(C)c1cc(NC(=O)CCl)on1	?	?	18.4µM*	i	25.9µM*	?
COc1ccc(-n2nc3ccccc3n2)cc1	5.2%	i	5.6%	?	6.9%	17.6%
CN1C2CCC1/C(=C\c1ccc(F)cc1)C(=O)/C2=C/c1ccc(F)cc1	?	?	-1.8%	23.1µM*	9.9%	1.9%
COc1ccc(OC)c(NS(=O)(=O)c2ccc(N3CCCCS3(=O)=O)cc2)c1	.	?	.	i	.	.
CCN(CC)C(=O)c1sc2nc(-c3cccs3)cc(-c3cccs3)c2c1N	1.2%	i	9.7%	i	1.3%	?
N#CNC(=Nc1ccccc1)SCc1ccc(C(=O)O)cc1	0.8%	i	18.0%	i	-3.6%	?
CCOc1ccc(N2CC(C(=O)Nc3ccc4c(c3)OCCO4)CC2=O)cc1 (stereo not given)	-2.2%	5.17µM*	-5.1%	i	1.1%	-0.3%
O=C(OCCOc1cccc(Cl)c1)c1ccc2ncsc2c1	-1.0%	i	8.9%	i	1.7%	2.6%
N#C/C(=C/C=C/c1ccccc1)C(=O)Nc1ccccc1	?	i	-20.8%	16.4µM*	?	17.0%
CCCCCCOC(=O)c1ccc(N)cc1	0.4%	i	?	i	?	23.1µM*
Cc1csc2nc(COc3ccc(NC(=O)C(C)C)cc3)cc(=O)n12	.	i	.	i	.	.
Cc1ccc(NC2=Nc3ccccc3N3C2=Nc2c(c(C)nn2-c2ccccc2)C3c2ccc(O)c(O)c2)cc1 (stereo not given)	9.2µM*	?	23.1µM*	?	?	?
COC(=O)C1=C(NC(C)=O)CCS1	-4.1%	i	15.9%	i	12.8%	2.5%
C(=N\Nc1nc2ccccc2s1)/c1cccs1	11.9%	i	10µM*	?	11.2µM*	-3.2%
CC(=O)c1sc(N/N=C\c2ccc(Br)cc2)nc1C	?	i	8.4%	i	6.2%	18.4µM*
SMILES	SW480 rerep	KB-3-1 tox	HT1080-NT tox	KB-V1 cytotox	HT1080 IDH1KD tx	MCF10A rereplic
CC1(C)Cc2c(sc(NC(=O)c3ccc(C(=O)c4ccccc4)cc3)c2C(N)=O)C(C)(C)N1	20.6µM*	?	10.3µM*	?	9.2µM*	23.1µM*
Cc1cc(NCCC(C)C)n2nc(C)c(-c3ccccc3)c2n1	7.9%	i	?	20.6µM*	?	14.6µM*
CCN(CC)C(=O)[C@H]1C[C@H](CC(=O)NC/C=C(\C)CCC=C(C)C)C(=O)N2CCc3c([nH]c4ccc(Cl)cc34)[C@]12C	6.6%	?	7.7%	i	1.0%	-5.4%
COc1ccc(NCc2cccn2-c2nnc(N3CCCCCC3)s2)cc1	.	i	.	i	.	.
O=C(N/N=C/c1ccc[nH]1)c1ccc(COc2cccc3cccnc23)cc1	26.6%	2.31µM*	?	i	5.17µM*	?
CSc1ccc(C(=O)NCC(c2ccco2)N(C)C)cc1[N+](=O)[O-] (stereo not given)	-16.1%	i	-2.1%	i	-0.9%	-26.8%
CN(CC(=O)Nc1ccccc1Cl)C(=O)c1cccc(S(=O)(=O)N2CCN(c3ccccc3)CC2)c1	-0.5%	i	-8.8%	i	-20.4%	1.8%
CC(C(=O)c1ccccc1)[n+]1cccc(Cl)c1 (stereo not given)	.	i	.	i	.	.
O=C(NCC1(N2CCOCC2)CCCCC1)c1cccc(S(=O)(=O)N2CCc3ccccc3C2)c1	5.6%	i	-5.2%	i	-16.2%	14.6µM*
COc1ccc(C(C)(O)c2nc(-c3ccccc3)cs2)cc1 (stereo not given)	.	?	?	?	16.4µM*	.
COc1ccccc1-c1noc2c1C(=O)NCC2	.	i	8.3%	i	4.9%	.
O=c1c2ccccc2nc2n1C(CSCc1ccc(Cl)cc1Cl)CS2 (stereo not given)	-1.6%	?	-1.6%	5.8µM*	-0.6%[9.24 µM]	0.3%
CCc1nn2c(=O)cc(COC(=O)C3CCCCC3)nc2s1	.	i	.	?	.	.
CCCN(CC(=O)Nc1ccc(F)c(F)c1F)C(=O)C1CC(=O)N(Cc2ccccc2)C1 (stereo not given)	-3.1%	i	-12.3%	i	-1.4%	-0.7%
CCC(C(=O)N1CCN(c2ccccc2)CC1)n1nc(C)n2c(cc3sccc32)c1=O (stereo not given)	.	18.4µM*	.	?	.	.
c1ccc2c(c1)CCc1c(-c3ccncc3)n[nH]c1-2	-12.9%	13µM*	6.4%	14.6µM*	0.0%	17.5%
Cc1ccc(NC(=O)CCC(=O)NNC(=O)CCc2ccccc2)c(C)c1	-1.0%	i	1.9%	i	10.2%	0.2%
CC1(C)C[C@H](O)[C@]2(CO)[C@H](O)C[C@]3(C)C(=CCC4[C@@]5(C)CC[C@H](O)C(C)(C)C5CC[C@]43C)[C@@H]2C1 (stereo not given in full)	3.3%	?	20.6µM*	?	?	?
CN(C)CCN1C(=O)c2cccc3cc([N+](=O)[O-])cc(c23)C1=O	1.46µM*	8.2µM*	10.3µM*	2.59µM*	13µM*	?
